From PubChem BioAssay AID485364 (National Center for Advancing Translational Sciences (NCATS), 2010) come the findings set out here.

Out of some 360,000 compounds screened, about 11,000 (3.1%) were called active. Another 4% or so got no clear call; they are omitted. The list comes from a sample in which actives are over-represented; it also holds similar structures and randomly drawn compounds. Values without a mark were called inactive. The call rests on the fitted dose curve; in most records, active means well fitted inhibition curve with a large enough effect; inconclusive means small, poorly fitted or top-dose-only effect; inactive means no such curve, though single readings can be large or run the other way.
On the % scale 0 is the no-effect control and ±100 the full control effect; potency means the concentration at half of the fitted maximal effect.

The target in the assay is Schistosoma mansoni thioredoxin glutathione reductase (TGR) (UniProt Q962Y6). Nature of the assay: qHTS Assay for the Inhibitors of Schistosoma Mansoni Peroxiredoxins. Further: nearly all actives have a fitted effect of over 60% in size. The note with it: purified TGR, DTNB reduction, TNB absorbance 405 nm; series mostly up to 114 µM; activity change, negative = inhibition: at the top concentration. In outline:
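First, TGR (20 nM dispensed) and NADPH were mixed with compound. Second, a 15 min room-temperature incubation followed. Third, further NADPH and then DTNB were added to start the reaction. Finally, TNB absorbance was monitored kinetically.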
Background: Quantitative high-throughput screening tests each substance at several concentrations.
As to `O=[N+]([O-])c1ccc(N/N=C2/CCCCC2c2ccccn2)c([N+](=O)[O-])c1` (centres undefined), the Potency is 8.91 µM (active).

Turning to `Cc1ccc(NC(=O)Nc2sc3nc4n(c(=O)c3c2C)CCC(C)CC4)c(Cl)c1` (centres undefined), the “activity change, negative = inhibition” value was 4.36%.

For the compound `Cc1nc2c(-c3ccc(F)cc3)c(C)nn2c(C)c1CCC(=O)NCc1ccco1`, the “activity change, negative = inhibition” value is -2.64%.

Take `Cc1c2cnn(-c3ccccc3)c(=O)c2c(C)n1C(C)C(=O)Nc1ccc(Br)cc1F` (centres undefined): the “activity change, negative = inhibition” value was -0.551%.

In the case of `COC(=O)C(CC(=O)Nc1cc(C)ccc1C)Nc1ccccc1OC` (centres undefined), the “activity change, negative = inhibition” value was -24.7%.

Take `O=C(Cc1ccccc1)Nc1cccc(C(=O)N/N=C/c2ccco2)c1`: the “activity change, negative = inhibition” value is 2.24%.

For the compound `CC(=O)c1ccc(NC(=O)CSc2c(C(C)C)cnc3c2c(=O)n(C)c(=O)n3C)cc1`, the “activity change, negative = inhibition” value was -3.63%.

Turning to `O=S(=O)(c1ccccc1)c1nc(Cc2ccccc2)oc1N1CCOCC1`, the Potency is 2 µM (active).

On to `COc1ccccc1N1CCN(C(=O)C2CCN(S(=O)(=O)c3c(C)noc3/C=C/c3ccc(C)cc3)CC2)CC1`, for which the “activity change, negative = inhibition” value is -4.21%.

In the case of `Fc1ccc(-c2ccc(-c3nn4c(-c5ccco5)nnc4s3)o2)cc1`, the Potency was 50.1 µM (active).

Consider `CCn1cc(C(=O)OCC(=O)Nc2cc(C)cc(C)c2)c(=O)c2ccc(C)nc21`, for which the “activity change, negative = inhibition” value is 6.93%.

On to `Cc1onc(-c2c(Cl)cccc2Cl)c1C(=O)c1c[nH]c(C(=O)NC2CC2)c1`, for which the “activity change, negative = inhibition” value is -6.99%.

Regarding `COc1cc(C2CC(=O)c3cnc(NC(C)=O)nc3C2)cc(OC)c1OC` (centres undefined), the “activity change, negative = inhibition” value was -0.421%.

Consider `COc1ccccc1CNC(=O)C(=O)NCC(c1cccs1)S(=O)(=O)c1cccs1` (centres undefined), for which the Potency is 25.1 µM (active).

With `CN(Cc1ccccc1)C(=O)c1cn(C)c2ccc(S(=O)(=O)N3CCCCC3)cc2c1=O`, the “activity change, negative = inhibition” value was -7.29%.

Consider `Cc1ccc(NC(=O)c2ccc3[nH]c(C)cc(=O)c3c2)c(C)c1`, for which the “activity change, negative = inhibition” value is 0.821%.

Turning to `COC(=O)c1ccc(NC(=O)c2cccc3c2C(=O)N(C2CCCCC2)C3)cc1`, the “activity change, negative = inhibition” value is 1.52%.

For `Cc1ccc2sc(N(CCN(C)C)C(=O)/C=C/c3cccs3)nc2c1C`, the “activity change, negative = inhibition” value is 2.08%.

With `C=CCSc1nnc(N2C(=O)C(O)=C(C(=O)c3ccco3)C2c2ccc(F)cc2)s1` (centres undefined), the Potency is 14.1 µM (active).

For `Cc1ccc(-c2nn(CCC(=O)Nc3ccc(OC(F)(F)F)cc3)c(=O)c3ccccc23)cc1`, the “activity change, negative = inhibition” value is 3.82%.

Regarding `Fc1cccc(-n2ncc3c2ncn2nc(-c4ccccc4Cl)nc32)c1`, the “activity change, negative = inhibition” value is -1.22%.

As for `CCOC(=O)C1=C(O)/C(=C/c2cc(C)n(-c3ccccc3)c2C)N=C1C`, the Potency is 28.2 µM (active).

As to `COc1cccc2sc(N(CCCN(C)C)C(=O)CCS(=O)(=O)c3ccccc3)nc12`, the Potency was 2 µM (active).

In the case of `Cc1[nH]c2ccccc2c1C(=O)CN1CCCC(C)C1` (centres undefined), the Potency was 25.1 µM (active).

As for `CCOC(=O)C1CCN(c2csc3ccc(C)cc3c2=O)CC1`, the “activity change, negative = inhibition” value is -5.6%.

With `N#Cc1ccccc1S(=O)(=O)N1CCN(C(=O)c2cc(-c3ccccc3)nn2-c2ccccc2)CC1`, the “activity change, negative = inhibition” value is -1.32%.

Consider `O=C(CCNC(=O)c1ccc(Br)cc1)NCC(c1ccco1)N1CCCCC1` (centres undefined), for which the “activity change, negative = inhibition” value was -2.93%.

Consider `COC1=C(N2CCOCC2)C(=O)c2ccccc2C1=O`, for which the Potency is 17.8 µM (active).

Consider `Cc1ccc(C)c(N2C(=O)N(Cc3c(F)cccc3Cl)c3ccccc3S2(=O)=O)c1`, for which the “activity change, negative = inhibition” value was 12.1%.

`CCOCCc1nn2c(=O)cc(COC(=O)CNC(=O)c3ccc(C(C)(C)C)cc3)nc2s1`: the “activity change, negative = inhibition” value was -14.4%.

For `Cc1ccc(C(=O)OC2=CC(=O)CC(C)(C)C2)cc1`, the Potency is 44.7 µM (active).

As for `COC(=O)C1=C(O)/C(=C/c2ccc(OCC(=O)Nc3ccccc3)cc2)N=C1C`, the “activity change, negative = inhibition” value was 58.6%.

With `CCOc1ccc(N(CC(=O)Nc2cccc(OC)c2)S(C)(=O)=O)cc1`, the “activity change, negative = inhibition” value is 0%.

Regarding `CCN(CC)c1ccc(C2C(C(N)=O)=C(C)Nc3nc(SCc4ccccc4)nn32)cc1` (centres undefined), the “activity change, negative = inhibition” value was 2.58%.

Consider `Cc1cc(C)c(/C=C/c2onc(C)c2S(=O)(=O)N2CCC(C(=O)Nc3ccc(Cl)cc3C)CC2)c(C)c1`, for which the “activity change, negative = inhibition” value is 1.13%.

`CSCCC1NC2(C(=O)Nc3ccc(Cl)cc32)[C@@H]2C(=O)N(C3CCCC3)C(=O)[C@H]12` (some centres undefined): the Potency was 31.6 µM (active).

For `CCOc1ccc(N(CC)C(=O)c2cc3c(=O)oc4ccccc4c3s2)cc1`, the “activity change, negative = inhibition” value was -10.1%.

As for `O=C(OCCN1C(=O)c2ccccc2C1=O)Oc1ccccc1`, the “activity change, negative = inhibition” value is 0.761%.

As to `Cc1c(NC(=S)NCc2ccc(F)cc2)cccc1[N+](=O)[O-]`, the “activity change, negative = inhibition” value was -22.1%.

Regarding `CC1(C)CC(=O)C(C=NCCN2CCN(C(=S)Nc3cccc(Cl)c3)CC2)=C(O)C1`, the “activity change, negative = inhibition” value was -9.3%.

Turning to `Cc1ccc(C)c(N2CCN(C(c3ccccc3)c3nnc(-c4ccccc4)o3)CC2)c1` (centres undefined), the “activity change, negative = inhibition” value was 3.88%.

Turning to `CCCCOC(=O)CSc1ncnc2sc3c(c12)CCC(C)C3` (centres undefined), the “activity change, negative = inhibition” value was 0.934%.

For `CC1CCC(NS(=O)(=O)c2ccc3c(c2)n(C)c(=O)c(=O)n3C)CC1` (centres undefined), the “activity change, negative = inhibition” value is 6.06%.

Regarding `CCc1ccc(NC(=O)C2CCCN2S(=O)(=O)c2ccc3nc(-c4ccccc4)[nH]c3c2)cc1` (centres undefined), the “activity change, negative = inhibition” value was -9.77%.

In the case of `CCOc1cccc(C(=O)Nc2nnc(S(=O)(=O)N(C)c3ccc(C)cc3)s2)c1`, the “activity change, negative = inhibition” value is 2.45%.

Consider `Cc1cc(NC(=O)CN2CCCC(C)C2)n(-c2nc3ccccc3s2)n1` (centres undefined), for which the Potency is 12.6 µM (active).

Turning to `O=C(NCCCO)c1nn(-c2ccc(Cl)cc2)nc1CO`, the “activity change, negative = inhibition” value is 5.54%.

As for `Cc1ccc(-c2nn(-c3cccc(F)c3)cc2CNCCc2ccncc2)o1`, the “activity change, negative = inhibition” value is -22.6%.

As to `COC(=O)c1c(NC(=O)CCCOc2ccccc2)sc2c1CCC(C)C2` (centres undefined), the “activity change, negative = inhibition” value was -12.3%.

Consider `O=C(CCl)Nc1ccc(Sc2ccc(NC(=O)CCl)cc2)cc1`, for which the Potency is 2.82 µM (active).

For `N#Cc1cccc(CN2CCC(=O)N(CCO)CC2)c1`, the “activity change, negative = inhibition” value is 0.227%.

For `CC1=C(c2ccc(F)cc2)S(=O)(=O)N=C1N1CCC(C(=O)NCCc2ccccc2C)CC1`, the “activity change, negative = inhibition” value is -1.75%.

With `COc1ccc(CCN2C(=O)C3CC=C(C)CC3C2=O)cc1OC` (centres undefined), the “activity change, negative = inhibition” value was -4.3%.

As to `CC(=O)Nc1ccc(N2C(=O)CC(Sc3nccc(C)n3)C2=O)cc1` (centres undefined), the “activity change, negative = inhibition” value was -33.9%.

For the compound `COc1cccc(NC(=O)N2CCCC2C(=O)NC2CCCCC2)c1` (centres undefined), the “activity change, negative = inhibition” value is 4.18%.

In the case of `CCN(CC)c1ccc(NC(=O)CN2CCN(CC(=O)Nc3ccc(Cl)cc3)CC2)cc1`, the “activity change, negative = inhibition” value is 0.407%.

Take `CCc1nn(CC(=O)N2CCN(c3cccc(C(F)(F)F)c3)CC2)c(=O)c2cc3occc3n12`: the “activity change, negative = inhibition” value was -5.04%.

Take `CC(=O)c1ccc(N2CCN(C3C(=O)c4ccccc4N3C(C)=O)CC2)cc1` (centres undefined): the “activity change, negative = inhibition” value was -15.5%.

Turning to `C/C(=N/OC(=O)c1c(-c2c(F)cccc2Cl)noc1C)c1cnccn1`, the “activity change, negative = inhibition” value is -3.61%.

`Oc1ccccc1-c1nc(/C=C/c2ccc(F)cc2)no1`: the “activity change, negative = inhibition” value is 0.232%.

On to `Cc1ccc(C(=O)Nc2cc3c(cc2N2CCCC2)n(C)c(=O)c(=O)n3C)cc1`, for which the “activity change, negative = inhibition” value was -11.3%.

On to `COc1cccc(NC(=O)COC(=O)/C=C/c2ccco2)c1`, for which the Potency is 31.6 µM (active).

Take `COc1ccccc1/C=C/C1=NC(=C\N(C)C)/C(=O)O1`: the “activity change, negative = inhibition” value is -9.84%.

For the compound `O=C(CSc1nnc(-c2c[nH]c3ccccc23)n1-c1ccc(F)cc1)NCc1ccco1`, the “activity change, negative = inhibition” value is -24.4%.
